About 79,000 compounds went through this panel and 15% of them were active in at least one assay; those are over-represented in the sample as a whole. No stated cut-off is given here; in the data, active means growth inhibition above about 70%; inactive means the rest.
Tests used:
[1] = NCI Yeast Anticancer Drug Screen. Data for the rad50 strain (AID 155);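 further: 0% = growth of vehicle-only cultures of the same strain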; details: S. cerevisiae rad50 strain growth inhibition, stronger effect = higher value; at 50.0 µM unless noted
How it was run: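 Relative growth inhibition (compound vs vehicle) was measured in yeast with a defined repair-gene alteration.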

[2] = NCI Yeast Anticancer Drug Screen. Data for the mec2-1 strain (AID 157); details: S. cerevisiae mec2-1 strain, stronger effect = higher value; at 50.0 µM unless noted
How it was run: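 Using mec2-1 yeast: add compound, measure growth, express inhibition versus vehicle-treated cultures.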

[3] = NCI Yeast Anticancer Drug Screen. Data for the sgs1 mgt1 strain (AID 161);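 further: 0% = growth of cultures given vehicle only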; details: S. cerevisiae sgs1 mgt1 strain, stronger effect = higher value; at 50.0 µM unless noted
How it was run: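 Percent growth inhibition was derived by comparing compound-exposed mutant yeast with vehicle-exposed cultures. The strain carries alterations in DNA damage repair.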

[4] = NCI Yeast Anticancer Drug Screen. Data for the cln2 rad14 strain (AID 165);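 further: 0% = growth equal to vehicle treated cultures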; details: S. cerevisiae cln2 rad14 strain, stronger effect = higher value; at 50.0 µM unless noted
How it was run: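 Yeast strain cln2 rad14, bearing defects in cell cycle control and DNA repair, serves as the test system; values reflect growth inhibition compared with vehicle.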

[5] = NCI Yeast Anticancer Drug Screen. Data for the bub3 strain (AID 167); details: S. cerevisiae bub3 mutant strain, stronger effect = higher value; at 50.0 µM unless noted
How it was run: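 Screening used yeast with an engineered genetic alteration affecting cell cycle control. Compound-exposed cultures were compared with vehicle cultures, and reduced growth was taken as inhibition.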

[6] = NCI Yeast Anticancer Drug Screen. Data for the mlh1 rad18 strain (AID 175); details: S. cerevisiae mlh1 rad18 strain growth inhibition, stronger effect = higher value; at 50.0 µM unless noted
How it was run: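 Steps: expose repair-defective yeast to compound; measure growth; express inhibition against vehicle-treated controls.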

Measured: growth inhibition

Cc1ccc(OCCC(=O)N(C)C)cc1
inactive: [1] 5.05% | [2] 2.9% | [3] -8.25% | [4] -10% | [5] 4.2% | [6] 10.9%

COc1ccc(-c2cc(=O)c3c(O)c(OC)c(O)cc3o2)cc1O
inactive: [1] 24.8% | [2] 14.9% | [3] 37.5% | [4] 22.9% | [5] 37.5% | [6] 17.1%

COc1cc(C2CC(C)(Nc3ccccc3)Oc3cc4c(cc32)OCO4)cc(OC)c1OC (centres undefined)
inactive: [1] -6.35% | [2] -13.7% | [3] -3.55% | [4] 4.95% | [5] 4.1% | [6] -14.2%

CCOC(=O)c1cnc2c(cnn2CC)c1N1CCCCC1
inactive: [1] -13.9% | [2] 28.2% | [3] 18.9% | [4] -36.9% | [5] 36.6% | [6] 23.4%
